About 83,000 compounds went through this panel and 20% of them were active in at least one assay; those are over-represented in the sample as a whole.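 Percent growth is the endpoint: 0 to 100 indicates growth inhibition (40 means 60% inhibition), 0 means no net growth, and negative values indicate cell death.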 A number with no mark means an inactive call. The source made the active and inactive calls. How the source made its calls: active means growth percent below 10; inactive means the rest.

15 compounds from PubChem BioAssay (NCI) can be followed below.

Some test systems named below: HCT-15 colon; HT29 colon; SNB-75 CNS; SNB-19 CNS; U251 CNS; SK-MEL-5 melanoma; LOX IMVI melanoma; SK-MEL-28 melanoma; UACC-62 melanoma; PC-3 prostate.
What all share (test): NCI-60 one-dose screen, 48 h (100 = growth as untreated, 0 = no growth, -100 = all killed)
Holding throughout (details): 10 µM unless noted

Turning to `Cn1cc(-c2nonc2-c2cn(C)c3ccc(F)cc23)c2cc(F)ccc21`, the growth in the test with HCT-15 colon was 30.8%; in the test with HT29 colon, 12.3%; in the test on SNB-75 CNS, 53.8%; in the test on SNB-19 CNS, 60.1%; in the test on U251 CNS it was 45.2%; in the test with SK-MEL-5 melanoma, 51.4%. Further, the figures for the growth in the test on LOX IMVI melanoma and in the test with SK-MEL-28 melanoma were 57.9% and 69%, respectively.

With `CC(=O)Oc1ccc(Cl)cc1CN(C(C)=O)C1CCCCC1`, the growth in the test with HCT-15 colon was 101%; in the test with HT29 colon it was 107%; in the test on SNB-75 CNS, 93.7%; with SNB-19 CNS, 95.7%; in the test with U251 CNS, 95.9%; with SK-MEL-5 melanoma, 101%. Also, the growth is 114% in the test on LOX IMVI melanoma and 106% in the test with SK-MEL-28 melanoma.

As for `Cn1cccc1-c1nc2c3c(ccc2[nH]1)C(=O)c1ccccc1C3=O`, the growth was 82.1% in the test with HCT-15 colon; 104% with HT29 colon; 137% in the test on SNB-75 CNS; 105% in the test with SNB-19 CNS; 87.5% in the test on U251 CNS; 90.4% with SK-MEL-5 melanoma. For the same compound, the growth is 88.9% in the test with LOX IMVI melanoma and 117% with SK-MEL-28 melanoma.

In the case of `CN(C)C(=S)N=Nc1c(O)[nH]c2ccccc12`, the growth with HCT-15 colon was 31.7%; in the test with HT29 colon it was 28.7%; in the test on SNB-75 CNS, 48.4%; with SNB-19 CNS it was 18.3%; in the test on U251 CNS it was 17%; in the test with SK-MEL-5 melanoma, 4.77% (active). Also, the growth in the test on LOX IMVI melanoma was 14%; with SK-MEL-28 melanoma, 37.5%.

For `C=C1c2nc3ccccc3n2C=C(c2cccc(Cl)c2)N1Cc1ccc(OC)cc1`, the growth in the test on HCT-15 colon was 25.7%; in the test with HT29 colon it was 99.1%; with SNB-75 CNS, 16.5%; with SNB-19 CNS it was 20.4%; in the test with U251 CNS, 18.4%; in the test with SK-MEL-5 melanoma it was -31.1% (active). Moreover, the growth in the test with LOX IMVI melanoma was 37.2%; with SK-MEL-28 melanoma it was 67.7%.

Take `Fc1ccc2[nH]cc(SSc3c[nH]c4ccc(F)cc34)c2c1`: the growth in the test on HCT-15 colon is 25.8%; in the test with HT29 colon, 39.2%; in the test with SNB-75 CNS, 64.1%; in the test with SNB-19 CNS, 41.1%; with U251 CNS, 13.8%; in the test with UACC-62 melanoma, 63.8%. The growth was 25.5% in the test on LOX IMVI melanoma and 75.6% with SK-MEL-28 melanoma.

Consider `O=C(COc1ccc(/C=C2\COc3ccccc3C2=O)cc1)Nc1nccs1`, for which the growth is 72.6% in the test on HCT-15 colon; 39.1% with HT29 colon; 84.6% in the test on SNB-75 CNS; 88.2% with SNB-19 CNS; 73% with U251 CNS; 96.4% in the test on UACC-62 melanoma. The growth in the test on LOX IMVI melanoma is 63.2%; in the test on SK-MEL-28 melanoma, 86.5%.

With `COc1ccc(S(=O)(=O)N2CC3(COC3)C2)cc1NC(=O)c1[nH]c(C)c2c1CCCCC2=O`, the growth in the test on HCT-15 colon is 70.1%; with HT29 colon, 19.2%; in the test with SNB-75 CNS, 19.4%; with SNB-19 CNS, 54.9%; in the test with U251 CNS it was 62.8%; with UACC-62 melanoma, 23.4%. Further, the growth in the test on LOX IMVI melanoma is 17.3%; in the test with SK-MEL-28 melanoma it was 73.7%.

With `COCCNc1ccc2c3c(cccc13)C(=O)N(CCN(C)C)C2=O`, the growth with HCT-15 colon is 20%; in the test on HT29 colon, 10.4%; in the test on SNB-75 CNS, 47.7%; in the test with SNB-19 CNS, 22.4%; in the test with U251 CNS it was 28.1%; with UACC-62 melanoma, 3.48% (active). The growth is 2.86% (active) in the test with LOX IMVI melanoma and 37.5% with SK-MEL-28 melanoma.

In the case of `Cc1ccccc1COc1ccc(-c2onc(C)c2-c2ccc(Cl)cc2)cc1`, the growth was 37.6% with HCT-15 colon; 16.9% in the test on HT29 colon; 52.9% in the test with SNB-75 CNS; 55.5% in the test on SNB-19 CNS; 41.3% in the test on U251 CNS; 73.4% in the test with SK-MEL-5 melanoma. The growth in the test on UACC-62 melanoma was 48.5%; in the test on LOX IMVI melanoma, 68%; with SK-MEL-28 melanoma it was 70.5%.

On to `N#C/C(=C\c1ccc(-c2cc(C(F)(F)F)ccc2Cl)o1)c1nc(-c2ccco2)cs1`, for which the growth in the test with HCT-15 colon was 103%; in the test on HT29 colon, 101%; with SNB-75 CNS it was 70%; with SNB-19 CNS, 95.2%; with PC-3 prostate, 99.5%; with SK-MEL-5 melanoma, 97.5%. The growth in the test with UACC-62 melanoma is 78.9%; in the test with LOX IMVI melanoma, 99.5%; with SK-MEL-28 melanoma, 108%.

Turning to `N=C(N)c1ccc(-c2ccc(-c3ccc4ccccc4c3)s2)s1`, the growth is -82.4% (active) in the test with HCT-15 colon; -60.5% (active) in the test with HT29 colon; 89.3% in the test on SNB-75 CNS; -40.4% (active) in the test with SNB-19 CNS; 71.9% with PC-3 prostate; 84.4% with SK-MEL-5 melanoma. Besides, the growth with UACC-62 melanoma is -6.73% (active); in the test on LOX IMVI melanoma, -56.6% (active); in the test with SK-MEL-28 melanoma, 92.8%.

With `CCCc1cc(=O)n2c(C(=O)Nc3ccc(F)cc3)c(C(=O)Nc3ccc(F)cc3)sc2n1`, the growth is 83% [30 µM] in the test with HCT-15 colon; 53.8% [30 µM] in the test with HT29 colon; -15.9% [30 µM] (active) with SNB-75 CNS; 48.4% [30 µM] in the test on SNB-19 CNS; 41.6% [30 µM] with U251 CNS; 84% [30 µM] with UACC-62 melanoma. In addition, the growth is 65.1% [30 µM] with LOX IMVI melanoma and 77.7% [30 µM] with SK-MEL-28 melanoma.

For `COc1cc2nc(N3CCCC3)nc(NCCc3ccccc3)c2cc1OC`, the growth in the test on HCT-15 colon was -55.1% (active); with HT29 colon, 5.28% (active); in the test on SNB-75 CNS, 93.5%; with SNB-19 CNS it was 87.6%; in the test with PC-3 prostate, 67%; with SK-MEL-5 melanoma, 90.3%. Further, the growth was 94.7% with UACC-62 melanoma, -74.8% (active) in the test on LOX IMVI melanoma and 88.6% with SK-MEL-28 melanoma.

Turning to `C=CC(=O)Nc1cccc(-c2nc(SC)nc(NCCc3ccc(OC)c(OC)c3)c2C#N)c1`, the growth in the test on HCT-15 colon was 52.3%; in the test on HT29 colon, 77.5%; in the test on SNB-75 CNS, 37.9%; with SNB-19 CNS, 71.8%; in the test on PC-3 prostate, 53.2%; in the test with SK-MEL-5 melanoma, -29.2% (active). Also, the growth in the test with UACC-62 melanoma was 48.1%; with LOX IMVI melanoma it was 56.6%; in the test with SK-MEL-28 melanoma, 72.3%.
